Experimental data as given in PubChem BioAssay (NCATS).
Records with an inconclusive call do not appear. Entries that show only a call come without a potency. Calls of active or inactive are those of the source. The call rests on the fitted dose curve; in most records, active means well fitted inhibition curve with a large enough effect; inconclusive means small, poorly fitted or top-dose-only effect; inactive means flat fitted curve, though single readings scatter.

assay: P-glycoprotein substrates identified in KB-8-5-11 adenocarcinoma cell line, qHTS therapeutic library screen (AID 1346987); settings: KB-8-5-11 (P-gp overexpressing) viability, CellTiter-Glo, 72 h; series mostly up to 44.5 µM; further: nearly all actives have a fitted effect of over 65% in size
Procedure, shortened: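 KB-8-5-11, a colchicine-selected P-gp-overexpressing KB-3-1 subline, was grown without colchicine for the assay. Cells were seeded at 500 cells/well, dosed in concentration-response and incubated 72 h at 37 degree C, 5% CO2. Viability was read by CellTiter-Glo luminescence.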

Row | SMILES | Potency | activity change, negative = cytotoxicity
1 | Cn1nccc1-c1ccccc1Oc1ccc(S(=O)(=O)Nc2nccs2)cc1C#N | inactive | –
2 | CC(NC(=O)CC(=O)O)C(=O)Nc1ccccc1C(N)=O (centres undefined) | inactive | –
3 | O=C(Nc1ccc(N2CCC(C(=O)N3CCOCC3)CC2)cc1)c1cnc(Oc2ccccc2)nc1 | inactive | –
4 | O=C(O)CCc1ccc(NCc2cccc3c2CCCN3CCOc2ccccc2)cc1F | inactive | –
5 | O=C(O)c1ccnc(-c2cc(C(=O)NCCc3ccccc3)ccn2)c1 | inactive | –
6 | C=C1C(O)C(OC(=O)c2ccccc2)C2C(C)(C(=O)O)CCCC2(C)C1CC/C(C)=C\CO (centres undefined) | inactive | –
7 | CC1(C)CC[C@]2(C(=O)O)CC[C@]3(C)C(=CCC4[C@@]5(C)C[C@H](O)[C@H](O[C@@H]6O[C@H](CO)[C@@H](O)[C@H](O)[C@H]6O)[C@@](C)(CO)C5[C@H](O)C[C@]43C)[C@@H]2C1 (some centres undefined) | inactive | –
8 | C=C1CCC2C(C)(C)CC(O)CC2(C)C1CCC(C)CCOC(=O)CCC(=O)O (centres undefined) | inactive | –
9 | COc1ccc([C@H]2OC[C@H]3[C@@H]2CO[C@@H]3c2ccc(O[C@@H]3O[C@H](CO)C(O)[C@H](O)[C@H]3O)c(OC)c2)cc1OC (some centres undefined) | inactive | –
10 | COc1cc(O)cc2c1C(=O)OC(C)C2 (centres undefined) | inactive | –
11 | CC(C)N(CCCNC(=O)Nc1ccc(C(C)(C)C)cc1)C[C@H]1O[C@@H](n2ccc3c(N)ncnc32)[C@H](O)[C@@H]1O | inactive | –
12 | O=S(=O)(O)c1ccc(Nc2ncnc3c2ncn3[C@@H]2O[C@H](CO)[C@@H](O)[C@H]2O)cc1 | inactive | –
13 | C/C=C/C=C/C1=C2C(=O)C3(C)C4C(C(=O)CC(O)/C=C/C)=C(O1)C1(C)C2C2(C)OC1(O)C4(C)OC23O (centres undefined) | inactive | –
14 | CC(=O)OC[C@]12[C@@H](OC(=O)c3ccoc3)C[C@@H]3[C@@H](OC(C)=O)[C@]1(OC3(C)C)[C@@](C)(O)C[C@H](OC(=O)c1ccoc1)[C@@H]2OC(=O)c1ccoc1 | inactive | –
15 | CC(C)=CCC[C@](C)(O[C@@H]1O[C@H](CO[C@@H]2OC[C@H](O)[C@H](O)[C@H]2O)[C@@H](O)[C@H](O)[C@H]1O)[C@H]1CC[C@]2(C)[C@@H]1[C@H](O)C[C@@H]1[C@@]3(C)CC[C@H](O[C@@H]4O[C@H](CO)[C@@H](O)[C@H](O)[C@H]4O[C@@H]4O[C@H](CO)[C@@H](O)[C@H](O)[C@H]4O)C(C)(C)[C@@H]3CC[C@]12C | inactive | –
16 | COC(=O)C(CC1(O)c2ccccc2N2C(=O)C(C)(C)N(O)C21)n1cnc2ccccc2c1=O (centres undefined) | inactive | –
17 | COc1cc([C@H]2OC[C@](O)(Cc3ccc(O[C@@H]4O[C@H](CO)[C@@H](O)[C@H](O)[C@H]4O)c(OC)c3)[C@@H]2CO)ccc1O | inactive | –
18 | O=C(OC[C@H]1O[C@@H](Oc2ccccc2CO)[C@H](O)[C@@H](O)[C@@H]1O)c1ccccc1 | inactive | –
19 | CC1(C)CCC2(C(=O)O)CCC3(C)C(=CCC4C5(C)CCC(O)C(C)(CO)C5C(O)CC43C)C2C1 (centres undefined) | inactive | –
20 | COC(=O)C(Cc1ccccc1)NC(=O)c1ccccc1 (centres undefined) | inactive | –

Row | SMILES | Potency | activity change, negative = cytotoxicity
21 | C=CC(C)(O)CC/C=C(\C)COC1O[C@H](CO)[C@@H](O)[C@H](O)[C@H]1O (some centres undefined) | inactive | –
22 | CC1=C2CC(O)(C(C)(C)O)C(O[C@@H]3O[C@H](CO)[C@@H](O)[C@H](O)[C@H]3O)CC(C)C2CC1=O (some centres undefined) | inactive | –
23 | COC(=O)C1=CO[C@@H](O[C@@H]2O[C@H](CO)[C@@H](O)[C@H](O)[C@H]2O)[C@@H]2[C@@H](C(=O)O)CC[C@H]12 | inactive | –
24 | O=C1OC(c2ccc(O)cc2)C(O)=C1Cc1ccccc1 (centres undefined) | inactive | –
25 | CC1C2=CC(=O)OC2(O)CC2C1C(O)CC1C(C)(CO)CCCC21C (centres undefined) | inactive | –
26 | C=C(C(=O)O)[C@@H]1CC[C@H](C)[C@@H]2CC(=O)C(C)=C2C1 | inactive | –
27 | CC(=O)O[C@@H](C[C@@H]1C=C(C)C(=O)O1)[C@H](C)[C@H]1CCC2[C@@]3(C)CC[C@H](O[C@@H]4O[C@H](CO)[C@@H](O)[C@H](O)[C@H]4O[C@@H]4O[C@@H](C)[C@H](O)[C@@H](O)[C@H]4O)C(C)(C)C3CC[C@@]2(C)[C@@]12COC(=O)C2 (some centres undefined) | – | -0.38% [at 9.29 µM] (inactive)
28 | COc1cccc2c1c(O)c(C(=O)N(C)c1ccc(C(F)(F)F)cc1)c(=O)n2C | inactive | –
29 | C=C1Cc2c(Cl)cc3[nH]c4c5c3c2[C@@]2(O)[C@@H]1C[C@@H]2C(C)(C)O[C@H]5C1CC[C@@]2(O)[C@@]35O[C@@H]3[C@H]3OC(C)(C)[C@H]3O[C@H]5CC[C@]2(C)[C@@]41C (some centres undefined) | inactive | –
30 | CC1=CCC(O)C2(C)CCC3C(C)C(=O)OC3C12 (centres undefined) | inactive | –
31 | C=C1CCC2[C@@](C)(C(=O)O)CCC[C@@]2(C)[C@@H]1CCc1ccoc1 (some centres undefined) | inactive | –
32 | COc1cc(O)c2c(c1)C1(OC2=O)C(C)=CC(=O)C1O (centres undefined) | inactive | –
33 | COC(=O)Cn1nc(-c2cccc(OC)c2)c2ccccc21 | inactive | –
34 | C=C(CCO)C(=O)OCC1OCC(OC(=O)C(=C)CCO[C@@H]2O[C@H](COC(=O)C(=C)CCO[C@@H]3O[C@H](CO)[C@@H](O)[C@H](O)[C@H]3O)[C@@H](O)[C@H](O)[C@H]2O)C(O)C1O (some centres undefined) | inactive | –
35 | CC1(C(=O)O)CCCC2(C)C3CC4C5CC3(CCC12)CC45C (centres undefined) | inactive | –
36 | CC(C)=C1CC2[C@](C)(CC[C@@H](OC(=O)C3(C)OC3C)[C@@]2(C)O)CC1=O (some centres undefined) | inactive | –
37 | C=C1CC/C=C(/CO)C(=O)C[C@@H]2[C@@H]1C[C@@]2(C)COC(C)=O | inactive | –
38 | CC1CCC2(C)CCC3(C)C(=CCC4C5(C)CCC(O)C(C)(C(=O)O)C5CCC43C)C2C1C (centres undefined) | inactive | –
39 | COc1cc2c(c(OC)c1O)C(c1ccc(O)cc1)C1C(=O)OC3C(COC(=O)C1=C2)OC(CO)(OC1OC(COC(=O)/C=C/c2ccc(OC4OC(C)C(O)C(O)C4O)cc2)C(O)C(O)C1O)C3O (centres undefined) | – | 2.8% [at 9.29 µM] (inactive)
